Results as given in PubChem BioAssay AID1159580 (chemical genetic matrix, 2015).
In all, about 5,500 compounds went through this assay and about 2,000 (36%) were called active. About 18% were inconclusive and are not listed. Rule as the data show it: active = normalized growth mostly below about 0.91 (no sharp cut-off); inconclusive = no clear call, values can overlap the other calls; inactive = mostly above about 0.92. The list shows a part of the results.

Test: chemical genetic growth profiling, strain panel (AID 1159580);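 also: tested at 20 µM; growth read once vehicle control cultures reached saturation at 30 °C; 1 = growth at the plate median or of vehicle wells; lower values mean less growth of the strain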
Details: growth OD

Measured: normalized growth

C=C1C(=O)O[C@@H]2C3O[C@]3(C)CC/C=C(\C)CC[C@@H]12 (some centres not stated)
inactive: S. cerevisiae deletion strains, locus YKL009W, strain mrt4, stronger effect = lower value 0.913 | S. cerevisiae deletion strains, locus YKL085W, strain MDH1 (second series), stronger effect = lower value 0.932 | S. cerevisiae deletion strains, locus YKL085W, strain MDH1, stronger effect = lower value 0.932 | S. cerevisiae deletion strains, locus YKL160W, strain elf1, stronger effect = lower value 0.946 | S. cerevisiae deletion strains, locus YKR026C, strain gcn3, stronger effect = lower value 0.991 | S. cerevisiae deletion strains, locus YKR091W, strain srl3, stronger effect = lower value 0.99 | S. cerevisiae deletion strains, locus YLL001W, strain dnm1, stronger effect = lower value 0.968 | S. cerevisiae deletion strains, locus YLL026W, stronger effect = lower value 0.987 | S. cerevisiae deletion strains, locus YLL041C, strain sdh2, stronger effect = lower value 0.987 | S. cerevisiae deletion strains, locus YLR027C, strain aat2, stronger effect = lower value 0.969 | S. cerevisiae deletion strains, locus YLR058C, strain SHM2, stronger effect = lower value 0.934 | S. cerevisiae deletion strains, locus YLR102C, strain apc9, stronger effect = lower value 0.944 | S. cerevisiae deletion strains, locus YLR113W, strain HOG1, stronger effect = lower value 0.932 | S. cerevisiae deletion strains, locus YLR221C, strain rsa3, stronger effect = lower value 0.993 | S. cerevisiae deletion strains, locus YLR258W, strain gsy2, stronger effect = lower value 0.999 | S. cerevisiae deletion strains, locus YLR320W, strain mms22, stronger effect = lower value 0.893 | S. cerevisiae deletion strains, locus YLR342W, strain FKS1, stronger effect = lower value 0.94 | S. cerevisiae deletion strains, locus YLR357W, strain rsc2, stronger effect = lower value 1.08 | S. cerevisiae deletion strains, locus YLR370C, strain arc18, stronger effect = lower value 0.964 | S. cerevisiae deletion strains, locus YLR384C, strain iki3, stronger effect = lower value 0.975 | S. cerevisiae deletion strains, locus YML120C, strain ndi1, stronger effect = lower value 0.96 | S. cerevisiae deletion strains, locus YMR058W, strain fet3, stronger effect = lower value 0.992 | S. cerevisiae deletion strains, locus YMR129W, stronger effect = lower value 0.993 | S. cerevisiae deletion strains, locus YMR205C, strain PFK2, stronger effect = lower value 0.938 | S. cerevisiae deletion strains, locus YMR231W, strain pep5, stronger effect = lower value 0.982 | S. cerevisiae deletion strains, locus YMR263W, strain SAP30, stronger effect = lower value 0.9 | S. cerevisiae deletion strains, locus YNL128W, strain TEP1, stronger effect = lower value 0.925 | S. cerevisiae deletion strains, locus YNL183C, strain NPR1, stronger effect = lower value 0.952 | S. cerevisiae deletion strains, locus YNL209W, strain ssb2, stronger effect = lower value 0.979 | S. cerevisiae deletion strains, locus YNL248C, strain rpa49, stronger effect = lower value 0.897 | S. cerevisiae deletion strains, locus YNL250W, strain rad50, stronger effect = lower value 0.933 | S. cerevisiae deletion strains, locus YNL322C, strain KRE1 (second series), stronger effect = lower value 0.981 | S. cerevisiae deletion strains, locus YNR049C, strain mso1, stronger effect = lower value 0.997 | S. cerevisiae deletion strains, locus YOL006C, strain TOP1, stronger effect = lower value 0.547 | S. cerevisiae deletion strains, locus YOL012C, strain htz1 0.318 | S. cerevisiae deletion strains, locus YOR001W, strain rrp6, stronger effect = lower value 1.01 | S. cerevisiae deletion strains, locus YOR061W, strain CKA2, stronger effect = lower value 0.918 | S. cerevisiae deletion strains, locus YOR069W, strain VPS5, stronger effect = lower value 0.935 | S. cerevisiae deletion strains, locus YOR070C, strain gyp1, stronger effect = lower value 0.977 | S. cerevisiae deletion strains, locus YOR080W, strain dia2, stronger effect = lower value 0.998 | S. cerevisiae deletion strains, locus YOR083W, strain WHI5, stronger effect = lower value 0.965 | S. cerevisiae deletion strains, locus YOR106W, strain vam3, stronger effect = lower value 0.955 | S. cerevisiae deletion strains, locus YOR231W, strain MKK1, stronger effect = lower value 0.977 | S. cerevisiae deletion strains, locus YOR265W, strain rbl2, stronger effect = lower value 0.978 | S. cerevisiae deletion strains, locus YOR270C, strain vph1, stronger effect = lower value 0.92 | S. cerevisiae deletion strains, locus YOR290C, strain snf2, stronger effect = lower value 0.971 | S. cerevisiae deletion strains, locus YOR316C, strain cot1, stronger effect = lower value 0.93 | S. cerevisiae deletion strains, locus YPL051W, strain arl3, stronger effect = lower value 0.921 | S. cerevisiae deletion strains, locus YPL078C, strain atp4, stronger effect = lower value 0.94 | S. cerevisiae deletion strains, locus YPL106C, strain sse1, stronger effect = lower value 0.869 | S. cerevisiae deletion strains, locus YPL240C, strain hsp82, stronger effect = lower value 0.991 | S. cerevisiae deletion strains, locus YPL256C, strain CLN2, stronger effect = lower value 0.93 | S. cerevisiae deletion strains, locus YPR167C, strain met16, stronger effect = lower value 0.932
active: S. cerevisiae deletion strains, locus YJR075W, strain HOC1, stronger effect = lower value 0.828 | S. cerevisiae deletion strains, locus YKL068W, stronger effect = lower value 0.936 | S. cerevisiae deletion strains, locus YKL190W, strain CNB1, stronger effect = lower value 0.796 | S. cerevisiae deletion strains, locus YKR001C, strain vps1, stronger effect = lower value 0.544 | S. cerevisiae deletion strains, locus YLR039C, strain RIC1, stronger effect = lower value 0.245 | S. cerevisiae deletion strains, locus YLR262C, strain YPT6 (second series), stronger effect = lower value 0.566 | S. cerevisiae deletion strains, locus YLR262C, strain YPT6, stronger effect = lower value 0.193 | S. cerevisiae deletion strains, locus YLR268W, strain sec22, stronger effect = lower value 0.68 | S. cerevisiae deletion strains, locus YLR330W, strain CHS5, stronger effect = lower value 0.849 | S. cerevisiae deletion strains, locus YLR342W, strain FKS1 (second series), stronger effect = lower value 0.536 | S. cerevisiae deletion strains, locus YLR371W, strain rom2, stronger effect = lower value 0.791 | S. cerevisiae deletion strains, locus YLR418C, strain cdc73, stronger effect = lower value 0.42 | S. cerevisiae deletion strains, locus YML016C, strain PPZ1, stronger effect = lower value 0.911 | S. cerevisiae deletion strains, locus YML032C, strain rad52, stronger effect = lower value 0.87 | S. cerevisiae deletion strains, locus YML124C, strain tub3, stronger effect = lower value 0.929 | S. cerevisiae deletion strains, locus YMR078C, strain ctf18, stronger effect = lower value 0.741 | S. cerevisiae deletion strains, locus YMR125W, strain sto1, stronger effect = lower value 0.792 | S. cerevisiae deletion strains, locus YMR223W, strain ubp8, stronger effect = lower value 0.801 | S. cerevisiae deletion strains, locus YMR307W, strain GAS1, stronger effect = lower value 0.26 | S. cerevisiae deletion strains, locus YNL067W, strain RPL9B, stronger effect = lower value 0.808 | S. cerevisiae deletion strains, locus YNL071W, strain lat1, stronger effect = lower value 0.804 | S. cerevisiae deletion strains, locus YNL153C, strain GIM3, stronger effect = lower value 0.822 | S. cerevisiae deletion strains, locus YNL233W, strain BNI4, stronger effect = lower value 0.763 | S. cerevisiae deletion strains, locus YNL271C, strain bni1, stronger effect = lower value 0.905 | S. cerevisiae deletion strains, locus YNL298W, strain CLA4, stronger effect = lower value 0.878 | S. cerevisiae deletion strains, locus YNL307C, strain MCK1, stronger effect = lower value 0.165 | S. cerevisiae deletion strains, locus YNL322C, strain KRE1, stronger effect = lower value 0.861 | S. cerevisiae deletion strains, locus YNR052C, strain pop2, stronger effect = lower value 0.818 | S. cerevisiae deletion strains, locus YOL147C, strain pex11, stronger effect = lower value 0.883 | S. cerevisiae deletion strains, locus YOR136W, strain idh2, stronger effect = lower value 0.905 | S. cerevisiae deletion strains, locus YOR144C, strain elg1, stronger effect = lower value 0.901 | S. cerevisiae deletion strains, locus YOR184W, strain ser1, stronger effect = lower value 0.628 | S. cerevisiae deletion strains, locus YPL055C, strain LGE1, stronger effect = lower value 0.743 | S. cerevisiae deletion strains, locus YPL241C, strain CIN2, stronger effect = lower value 0.922 | S. cerevisiae deletion strains, locus YPR119W, strain clb2, stronger effect = lower value 0.908 | S. cerevisiae deletion strains, locus YPR141C, strain kar3, stronger effect = lower value 0.902 | S. cerevisiae deletion strains, locus YPR163C, strain tif3, stronger effect = lower value 0.355 | S. cerevisiae deletion strains, strain wtn01, stronger effect = lower value 0.786 | S. cerevisiae strains, strain wild type, stronger effect = lower value 0.806
